# From ChEMBL document CHEMBL3988442, “University of Dundee, Small-Polar-MMV Screening Library” (2021)
# Among all 48,000 compounds or so, about 13,000 (27%) showed an effect of 50% or more. The list shows a part of the results.
# Tested on: Wolbachia pipientis
# Assay: Anti-Wolbachia Cell-Based Screen
# Type: functional
# Parameters: scale not given: in the data most compounds retested in dose-response had high values
# Details: 5 µM
row,Compound,Percent Effect
1,CS(=O)(=O)N1CCC(C(=O)N2CCC3(CC2)OCCCO3)CC1,6.012%
2,COc1ccc(Cl)cc1CC(=O)N1CCN(CC(C)(C)O)CC1,104.9%
3,CNC(=O)CN1C(=O)CCC12CCCN(Cc1ccccn1)C2 (stereo not drawn),-6.812%
4,CC(C)(CNc1ccc(C#N)c(C(F)(F)F)c1)C(N)=O,-0.8311%
5,Cc1cccc(Nc2ccc(C3CCCCN3)cn2)n1 (stereo not drawn),86.37%
6,Cc1ccc2c(c1)C(NC1CC1)CC21CCNCC1.Cl (stereo not drawn),121%
7,CC1CCN(CC(=O)N(Cc2ccccc2)Cc2nccs2)C1=O (stereo not drawn),108.7%
8,Cc1cccnc1CN1CCC2(CC(Nc3ccncn3)C2)C1 (stereo not drawn),130.7%
9,O=C(Nc1cccnc1)[C@@H]1C[C@H]2OCC[C@H]2N(Cc2ccsc2)C1.O=C(O)C(F)(F)F.O=C(O)C(F)(F)F,-12.16%
10,CNc1ncc(CN(C)c2ncnc3onc(C)c23)cn1,70.58%
11,Cc1csc(CN2CC[C@H]3C[C@H](c4ccncn4)O[C@@H]3C2)n1,0.9996%
12,Cc1ccc2c(n1)N(C)CCN(CCN1CCCC1)C2.O=C(O)C(F)(F)F.O=C(O)C(F)(F)F.O=C(O)C(F)(F)F,31.59%
13,CC[C@H](N)Cn1nc(-c2cccs2)oc1=O.Cl,-4.464%
14,Cn1ccnc1CN1C[C@@H]2OCCN(c3ncccn3)[C@@H]2C1,7.273%
15,Cc1cccc(CN2C(=O)C[C@H]3[C@@H]2CCN3Cc2cccs2)n1.O=C(O)C(F)(F)F.O=C(O)C(F)(F)F,4.955%
16,O=C(C1CC1)N1CCc2c(ncnc2N2CCN3CCCC3C2)C1 (stereo not drawn),16.5%
17,O=C(O)C(F)(F)F.O=C(O)C(F)(F)F.O=C1CC[C@@H]2[C@@H](CCN2Cc2ccncc2)N1c1ccccc1,-23.66%
18,Cn1cnc(S(=O)(=O)N2C[C@H]3CN(Cc4ccccn4)C[C@H]3C2)c1.O=C(O)C(F)(F)F.O=C(O)C(F)(F)F,1.449%
19,O=C(O)C(F)(F)F.O=C(O)C(F)(F)F.O=C(O)C(F)(F)F.c1cc(CN2CCCC23CCCN(Cc2ccoc2)C3)ccn1 (stereo not drawn),6.786%
20,COc1cccc([C@@H]2CCN(Cc3ccc4ccccc4n3)C[C@H]2O)c1,-2.697%
21,O=C(O)C(F)(F)F.c1cnc(N2CCCC3(CCN(CC4CCC4)C3)C2)nc1 (stereo not drawn),-2.816%
22,O=C(C1CC(=O)N(c2ccccc2Br)C1)N1CCC2(CC1)OCCO2 (stereo not drawn),-9.549%
23,O=C1[C@@H]2CCN(Cc3ccoc3)C[C@@H]2OCCN1c1cccnc1,8.449%
